Laboratory results taken from PubChem BioAssay.
The source made the active and inactive calls.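 How the source made its calls, unless noted: active means fluorescence slope higher than the sample average by over 3 SD (cut at about -0.22 in these data, passing the limit was not always enough); inactive means the rest.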

How the values were obtained:
[1] = inhibitors of TNFa-induced NFkB p65 translocation, primary screen, imaging, HUVEC, MLSMR starter and 10KST1 sets (AID 438;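 active means inhibition above 20% together with a positive visual image hit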;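 further: compound added about 3h40 before a 20 min TNFalpha stimulation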;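 on inhibition: signal is the nuclear over cytoplasmic p65 intensity ratio per well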); settings: HUVEC TNFa-induced p65 nuclear translocation; cell count: measured here: nuclei count (cytotoxicity indicator), at 2.08 µM unless noted; inhibition: at 2 µM, stronger effect = higher value unless noted
[2] = inhibitors of E-selectin induction by TNFa, primary screen, imaging, HUVEC, immunofluorescence, MLSMR starter and 10KST1 sets (AID 487;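 active means visually confirmed hit in the image check and inhibition above 20%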;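 on inhibition: signal is fraction of cell area covered by stained E-selectin grains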;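 on nuclei count: 100% = median nuclei count of all wells on the same plate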); settings: HUVEC TNFalpha-induced E-selectin immunofluorescence imaging, at 2 µM; inhibition: stronger effect = higher value; nuclei count: measured here: cell number, toxicity
[3] = DUSP6 inhibitors restoring Erk phosphorylation by chemical complementation, primary imaging in DUSP6-transfected HeLa (AID 609;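 active means compounds giving at least 50% inhibition in the cell-based MKP-3 phosphatase rescue imaging test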;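 on inhibition: phospho-Erk level distribution per well compared with pooled transfected vehicle control wells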); settings: HeLa MKP-3 transfected, phospho-Erk imaging KS statistic, at 10 µM
[4] = molecular target: Dual specificity protein phosphatase 6 (Homo sapiens) (UniProt Q16828); experiment: as above; settings: HeLa MKP-3 transfected, phospho-Erk imaging KS statistic, at 10 µM, stronger effect = higher value
Dual specificity protein phosphatase 6 (Homo sapiens), sequence (Q16828 whole entry, looked up): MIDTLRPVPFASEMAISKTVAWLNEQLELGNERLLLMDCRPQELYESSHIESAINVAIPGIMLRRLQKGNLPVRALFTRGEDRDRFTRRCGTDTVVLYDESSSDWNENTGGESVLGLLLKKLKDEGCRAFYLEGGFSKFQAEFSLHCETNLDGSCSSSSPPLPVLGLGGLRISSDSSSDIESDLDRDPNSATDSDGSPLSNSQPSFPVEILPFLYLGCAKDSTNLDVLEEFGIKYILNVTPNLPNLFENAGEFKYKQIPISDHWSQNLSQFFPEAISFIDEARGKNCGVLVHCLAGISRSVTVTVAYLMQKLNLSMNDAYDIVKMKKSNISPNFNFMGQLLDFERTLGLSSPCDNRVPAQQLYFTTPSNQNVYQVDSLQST

[5] = molecular target: Voltage-gated potassium channel subunit beta-2 (Rattus norvegicus) (UniProt P62483); experiment: KvBeta enzyme negative modulators, primary screen, biochemical, NADPH fluorescence (AID 622); settings: recombinant KvBeta, 4-cyanobenzaldehyde reduction, at 10 µM, stronger effect = higher value;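 further: slope of raw intensity against log time taken from 70 to 1610 s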
Voltage-gated potassium channel subunit beta-2 (Rattus norvegicus), sequence (P62483 whole entry, looked up): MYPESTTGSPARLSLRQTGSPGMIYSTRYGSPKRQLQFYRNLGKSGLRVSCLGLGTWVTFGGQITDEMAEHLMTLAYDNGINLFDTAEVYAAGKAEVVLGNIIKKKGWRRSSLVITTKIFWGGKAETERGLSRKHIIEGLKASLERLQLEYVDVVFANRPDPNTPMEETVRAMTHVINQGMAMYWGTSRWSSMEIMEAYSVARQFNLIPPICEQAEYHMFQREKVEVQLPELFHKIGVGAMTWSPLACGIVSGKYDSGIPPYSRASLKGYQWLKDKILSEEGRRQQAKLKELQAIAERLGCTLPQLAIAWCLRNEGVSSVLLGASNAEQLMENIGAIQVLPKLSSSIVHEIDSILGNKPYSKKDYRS

[6] = molecular target: Voltage-gated potassium channel subunit beta-2 (Rattus norvegicus) (UniProt P62483); experiment: KvBeta positive modulators, primary screen, biochemical, NADPH fluorescence (AID 623;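 active means NADPH fluorescence slope more negative than the mean of all samples by about 3 SD, 99.7% confidence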;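 further: fluorescence intensity change per second fitted from 20 to 320 s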); settings: Recombinant KvBeta, NADPH fluorescence decrease slope, 10 min; at 10 µM; stronger effect = lower value
[7] = molecular target: Muscarinic acetylcholine receptor M4 (Homo sapiens) (UniProt P08173); experiment: compounds altering M4/GIRK thallium flux, either direction, primary screen, M4 allosteric agonist project, cell-based, HEK293 M4/GIRK, BTC-AM (AID 625;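 active means fluorescence slope after compound addition differing from the mean of all tested samples at 99.7% confidence, mostly higher but some lower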;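 further: thallium influx through GIRK channels coupled to M4 in HEK293 cells with BTC-AM dye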); settings: at 10 µM, actives lie on both sides
Muscarinic acetylcholine receptor M4 (Homo sapiens), sequence (P08173 whole entry, looked up): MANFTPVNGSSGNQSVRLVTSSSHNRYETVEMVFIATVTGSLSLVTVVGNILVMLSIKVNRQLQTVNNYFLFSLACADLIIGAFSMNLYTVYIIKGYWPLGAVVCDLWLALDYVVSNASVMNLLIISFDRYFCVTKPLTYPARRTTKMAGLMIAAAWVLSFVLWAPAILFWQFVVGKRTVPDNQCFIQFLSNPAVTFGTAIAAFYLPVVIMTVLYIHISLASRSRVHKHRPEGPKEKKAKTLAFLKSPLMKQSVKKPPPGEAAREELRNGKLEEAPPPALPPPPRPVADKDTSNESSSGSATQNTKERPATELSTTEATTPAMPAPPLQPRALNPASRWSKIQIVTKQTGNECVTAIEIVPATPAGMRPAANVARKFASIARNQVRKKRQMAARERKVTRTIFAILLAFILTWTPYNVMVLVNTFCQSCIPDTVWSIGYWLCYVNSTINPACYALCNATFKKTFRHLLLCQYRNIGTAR

[8] = inhibitors of larval lipid processing in zebrafish, primary screen, whole organism, PED6 fluorescence, gall bladder and intestine (AID 686;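 active means a full or partial loss of lipid-probe fluorescence in the fish gall bladder, intestine or both, judged by eye; inactive means no fluorescence loss, or compound toxic to the fish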;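 further: larvae 5 to 7 days old with five fish per well; signal comes from phospholipase A2 cleavage of quenched PED6 carried via bile; overnight exposure to compound and PED6 before scoring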); settings: Zebrafish larvae PED6 lipid processing, fluorescence scoring
[9] = inhibitors of Chlamydomonas gravitaxis, primary screen, whole organism, Chlamydomonas reinhardtii, WT vs cilia-less mutant, absorbance, 96-well (AID 463189;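 active means inhibition at or above 50% relative to wild type and mutant plate controls; inactive means inhibition below 50%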;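 further: 0% = wild type cc124 cells in DMSO and 100% = ciliumless bld1 mutant cells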); settings: OD600 absorbance, 2 days, at 10 µM, stronger effect = higher value
[10] = inhibitors of mutant huntingtin aggregation, primary screen, imaging, exon1htt(103Q)mCFP cells, high-content imaging (AID 483;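 active means visual image review flags a hit and inhibition of aggregation exceeds 20%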;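 further: compound exposure lasted 3 days before fixation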;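 on nuclei count: percent of the per-plate median nuclei count of sample wells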); settings: exon1htt(103Q)mCFP cell line, aggregate imaging, at 2 µM; inhibition of aggregation: stronger effect = higher value; nuclei count: measured here: cell count, toxicity
[11] = molecular target: Alpha-2C adrenergic receptor (Homo sapiens) (UniProt P18825); experiment: modulators of alpha2C/GIRK thallium flux, primary screen, cell-based, HEK293 alpha2C/GIRK1/2 (AID 624;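 active means fluorescence slope after compound addition differing from the mean of all screened samples at 99.7% confidence, in either direction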;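 further: slope of fluorescence ratio to pre-addition baseline per second over 15 to 24 s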); settings: thallium flux BTC fluorescence, at 10 µM, actives lie on both sides
Alpha-2C adrenergic receptor (Homo sapiens), sequence (P18825 whole entry, looked up): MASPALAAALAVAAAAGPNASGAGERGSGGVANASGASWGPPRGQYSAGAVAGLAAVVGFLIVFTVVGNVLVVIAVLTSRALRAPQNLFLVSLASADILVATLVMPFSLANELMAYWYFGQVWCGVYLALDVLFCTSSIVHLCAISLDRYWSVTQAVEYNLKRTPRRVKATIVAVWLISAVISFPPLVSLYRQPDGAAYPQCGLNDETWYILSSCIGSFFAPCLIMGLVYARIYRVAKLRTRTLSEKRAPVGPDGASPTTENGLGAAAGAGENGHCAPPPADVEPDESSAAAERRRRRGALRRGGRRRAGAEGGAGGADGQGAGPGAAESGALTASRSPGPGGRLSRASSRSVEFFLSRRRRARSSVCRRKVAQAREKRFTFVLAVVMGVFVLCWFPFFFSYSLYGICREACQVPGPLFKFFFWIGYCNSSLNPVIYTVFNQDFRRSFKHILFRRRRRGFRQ

[12] = inhibitors of Sendai virus-induced IRF3 signaling, primary screen, TLR/RLR signaling modifier project, cell-based, Sendai virus stimulus, luciferase, 10K MLSCN set (AID 602276;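 active means inhibition at or above 50% at 10 µM; inactive means inhibition below 50%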;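 further: firefly luciferase from ISG56 promoter only with Renilla not read in this screen; 0% = Sendai virus plus DMSO and 100% = medium plus DMSO without virus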); settings: HEK293 RL24 IRF3 luciferase reporter, at 10 µM, stronger effect = higher value
[13] = inhibitors of poly I:C-induced TLR3 signaling, primary screen, cell-based, poly I:C stimulus, luciferase, 10K MLSCN set (AID 602277;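 active means inhibition of the reporter signal at or above 50%; inactive means inhibition below 50%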); settings: HEK293-TLR3 RL24 IRF3 luciferase reporter, at 10 µM, stronger effect = higher value
[14] = measured here: cell density z-score
[15] = measured here: nuclear c-Myc green intensity z-score
[16] = measured here: nuclear pErk red intensity z-score, stronger effect = higher value

## Nc1ncc(P(=S)(N2CCOCC2)N2CCOCC2)s1
[1]
  cell count: 452
  inhibition: -2.7% (inactive)
[2]
  inhibition: -296% (inactive)
  nuclei count: 169%
[3]; [14]
  z-score: -0.00628
[3]; [15]
  z-score: -0.183
[3]; [16]
  z-score: -1.06
[4]
  inhibition: 4.37% (inactive)
[5]
  fluorescence slope: -0.461 (inactive)
[6]
  NADPH fluorescence slope: -8.8e-05 (inactive)
[7]
  fluorescence slope: 0.00503 (inactive)
[8]
  outcome: inactive
[9]
  inhibition: 11.1% (inactive)

## CCCCc1nc(N2CCNCC2)c(C#N)c2c1CSC(C)(C)C2
[1]
  cell count: 519
  inhibition: -12.8% (inactive)
[2]
  inhibition: -143% (inactive)
  nuclei count: 135%
[3]; [14]
  z-score: 0.415
[3]; [15]
  z-score: -0.261
[3]; [16]
  z-score: 0.643
[4]
  inhibition: 7.42% (inactive)
[5]
  fluorescence slope: -0.49 (inactive)
[6]
  NADPH fluorescence slope: -0.000122 (inactive)
[7]
  fluorescence slope: 0.00482 (inactive)
[8]
  outcome: inactive
[9]
  inhibition: 55.2% (active)

## COc1ccc(C2SCC(=O)Nc3c2c(=O)[nH]n3C2CCCCCC2)cc1 (stereo not drawn)
[1]
  cell count: 564
  inhibition: -7.2% (inactive)
[2]
  inhibition: 70.4% (inactive)
  nuclei count: 96%
[3]; [14]
  z-score: 1.06
[3]; [15]
  z-score: 0.0384
[3]; [16]
  z-score: -1.4
[4]
  inhibition: 2.71% (inactive)
[5]
  fluorescence slope: -0.478 (inactive)
[6]
  NADPH fluorescence slope: -3e-05 (inactive)
[7]
  fluorescence slope: 0.007 (inactive)
[8]
  outcome: inactive
[9]
  inhibition: 29.9% (inactive)

## CN(C)CCOC(=O)c1cn(Cc2ccccc2)c2ccccc12
[1]
  cell count: 639
  inhibition: -9.5% (inactive)
[2]
  inhibition: -111% (inactive)
  nuclei count: 182%
[3]; [14]
  z-score: 1.72
[3]; [15]
  z-score: -0.185
[3]; [16]
  z-score: -0.202
[4]
  inhibition: -6.06% (inactive)
[5]
  fluorescence slope: -0.507 (inactive)
[6]
  NADPH fluorescence slope: -6.8e-05 (inactive)
[7]
  fluorescence slope: 0.00681 (inactive)
[8]
  outcome: inactive
[9]
  inhibition: 37% (inactive)

## COc1ccc(C(=O)CC2C(=O)N(C)C(=O)N(C)C2=O)cc1
[1]
  cell count: 726
  inhibition: 14.4% (inactive)
[2]
  inhibition: -27.9% (inactive)
  nuclei count: 135%
[3]; [14]
  z-score: 0.66
[3]; [15]
  z-score: 0.621
[3]; [16]
  z-score: -1.11
[4]
  inhibition: -3.95% (inactive)
[5]
  fluorescence slope: -0.453 (inactive)
[6]
  NADPH fluorescence slope: -4.3e-05 (inactive)
[7]
  fluorescence slope: 0.00539 (inactive)
[8]
  outcome: inactive
[9]
  inhibition: 0.215% (inactive)

## CCCCNC(=O)Nc1ccc(C(O)(C(=O)OCC)C(F)(F)F)cc1 (stereo not drawn)
[1]
  cell count: 688
  inhibition: -5.9% (inactive)
[2]
  inhibition: -16.7% (inactive)
  nuclei count: 173%
[3]; [14]
  z-score: -0.832
[3]; [15]
  z-score: -1.24
[3]; [16]
  z-score: 1.19
[4]
  inhibition: 3.49% (inactive)
[5]
  fluorescence slope: -0.432 (inactive)
[6]
  NADPH fluorescence slope: -4.2e-05 (inactive)
[7]
  fluorescence slope: 0.00537 (inactive)
[8]
  outcome: inactive
[9]
  inhibition: 5.22% (inactive)

## CCc1nc(N2CCNCC2)c(C#N)c2c1CSC(C)(C)C2
[1]
  cell count: 652
  inhibition: 3% (inactive)
[2]
  inhibition: -79.8% (inactive)
  nuclei count: 159%
[3]; [14]
  z-score: -1.09
[3]; [15]
  z-score: -0.257
[3]; [16]
  z-score: 0.497
[4]
  inhibition: 1.12% (inactive)
[5]
  fluorescence slope: -0.474 (inactive)
[6]
  NADPH fluorescence slope: -1.6e-05 (inactive)
[7]
  fluorescence slope: 0.00552 (inactive)
[8]
  outcome: inactive
[9]
  inhibition: 15% (inactive)

## CCOc1cccc(N2C(=O)CC(=O)NC2=O)c1
[1]
  cell count: 351
  inhibition: -3.3% (inactive)
[10]
  inhibition of aggregation: -8.7% (inactive)
  nuclei count: 109%
[2]
  inhibition: -63.8% (inactive)
  nuclei count: 107%
[5]
  fluorescence slope: -0.524 (inactive)
[6]
  NADPH fluorescence slope: -1.6e-06 (inactive)
[11]
  slope: 0.00568 (inactive)
[12]
  inhibition: 2.1% (inactive)
[13]
  inhibition: 3.82% (inactive)

## CCCN(CC#CCO)CCC
[1]
  cell count: 701
  inhibition: 11.7% (inactive)
[2]
  inhibition: -121% (inactive)
  nuclei count: 162%
[3]; [14]
  z-score: 0.317
[3]; [15]
  z-score: 1.4
[3]; [16]
  z-score: 0.749
[4]
  inhibition: -11.4% (inactive)
[5]
  fluorescence slope: -0.448 (inactive)
[6]
  NADPH fluorescence slope: -4.9e-05 (inactive)
[7]
  fluorescence slope: 0.00435 (inactive)
[8]
  outcome: inactive
[9]
  inhibition: -2.44% (inactive)

## CCCC12CN3CN(C1)CC(CCC)(C3)C2O (stereo not drawn)
[1]
  cell count: 527
  inhibition: 5.6% (inactive)
[2]
  inhibition: -164% (inactive)
  nuclei count: 146%
[3]; [14]
  z-score: 0.514
[3]; [15]
  z-score: 1.99
[3]; [16]
  z-score: -1.5
[4]
  inhibition: 7.42% (inactive)
[5]
  fluorescence slope: -0.474 (inactive)
[6]
  NADPH fluorescence slope: -0.000119 (inactive)
[7]
  fluorescence slope: 0.00532 (inactive)
[8]
  outcome: inactive
[9]
  inhibition: -2.85% (inactive)

## OC1(c2ccc(F)cc2)CCNC1 (stereo not drawn)
[1]
  cell count: 391
  inhibition: -8% (inactive)
[2]
  inhibition: -146% (inactive)
  nuclei count: 147%
[3]; [14]
  z-score: -0.692
[3]; [15]
  z-score: -1.09
[3]; [16]
  z-score: 1.31
[4]
  inhibition: 1.48% (inactive)
[5]
  fluorescence slope: -0.468 (inactive)
[6]
  NADPH fluorescence slope: -0.000119 (inactive)
[7]
  fluorescence slope: 0.00482 (inactive)
[8]
  outcome: inactive
[9]
  inhibition: 16.5% (inactive)

## COc1ccc(OC)c(N2C(=O)NC(=O)C(CCc3ccncc3)(CCc3ccncc3)C2=O)c1
[1]
  cell count: 397
  inhibition: 1% (inactive)
[10]
  inhibition of aggregation: -24.7% (inactive)
  nuclei count: 107%
[2]
  inhibition: -73% (inactive)
  nuclei count: 115%
[5]
  fluorescence slope: -0.329 (inactive)
[6]
  NADPH fluorescence slope: -2.9e-06 (inactive)
[11]
  slope: 0.00479 (inactive)
[12]
  inhibition: 10.1% (inactive)
[13]
  inhibition: 12% (inactive)

## O=C(c1ccco1)C12CN3CN(CN(C3)C1)C2
[1]
  cell count: 403
  inhibition: -7% (inactive)
[2]
  inhibition: -98.3% (inactive)
  nuclei count: 165%
[3]; [14]
  z-score: -0.216
[3]; [15]
  z-score: 0.212
[3]; [16]
  z-score: 0.209
[4]
  inhibition: 17.4% (inactive)
[5]
  fluorescence slope: -0.431 (inactive)
[6]
  NADPH fluorescence slope: -0.000115 (inactive)
[7]
  fluorescence slope: 0.00486 (inactive)
[8]
  outcome: inactive
[9]
  inhibition: -4.37% (inactive)

## COC(=O)C(O)(c1ccc(NC(=O)c2ccco2)c(OC)c1)C(F)(F)F (stereo not drawn)
[1]
  cell count: 569
  inhibition: 3.2% (inactive)
[2]
  inhibition: 1% (inactive)
  nuclei count: 152%
[3]; [14]
  z-score: -0.555
[3]; [15]
  z-score: 0.637
[3]; [16]
  z-score: 1.11
[4]
  inhibition: -3.97% (inactive)
[5]
  fluorescence slope: -0.43 (inactive)
[6]
  NADPH fluorescence slope: -5.3e-05 (inactive)
[7]
  fluorescence slope: 0.00513 (inactive)
[8]
  outcome: inactive
[9]
  inhibition: 0.634% (inactive)
